Results as given in ChEMBL document CHEMBL1961873, “Compounds: GSK PKIS; Assays: Nanosyn kinase panel” (2012).
Where “and” joins values, the source holds several entries; their conditions need not be identical. Identical values can stand only once.

Molecular target: Serine/threonine-protein kinase PAK 1 (Homo sapiens) (UniProt Q13153)
Conditions: at 0.1 µM

Chain of Serine/threonine-protein kinase PAK 1 (Homo sapiens) (Q13153 whole entry): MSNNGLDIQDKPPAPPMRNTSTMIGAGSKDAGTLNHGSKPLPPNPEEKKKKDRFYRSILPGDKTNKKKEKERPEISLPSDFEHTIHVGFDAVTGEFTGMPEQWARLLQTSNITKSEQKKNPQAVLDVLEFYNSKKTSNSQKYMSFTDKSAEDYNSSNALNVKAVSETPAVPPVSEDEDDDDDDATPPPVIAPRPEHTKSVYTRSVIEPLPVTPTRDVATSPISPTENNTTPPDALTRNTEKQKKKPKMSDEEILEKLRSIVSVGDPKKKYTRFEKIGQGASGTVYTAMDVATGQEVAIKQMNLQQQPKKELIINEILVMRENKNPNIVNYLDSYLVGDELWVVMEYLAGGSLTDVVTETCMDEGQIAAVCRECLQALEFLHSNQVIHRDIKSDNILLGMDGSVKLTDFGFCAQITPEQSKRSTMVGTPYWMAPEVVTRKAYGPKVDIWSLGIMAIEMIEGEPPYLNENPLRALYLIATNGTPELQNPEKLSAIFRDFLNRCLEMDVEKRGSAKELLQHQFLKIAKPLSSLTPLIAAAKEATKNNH

Going from `COc1cc(N2CCN(C(C)C)CC2)ccc1Nc1nc(Nc2cccc(F)c2C(=O)O)c2cc[nH]c2n1` to `O=C(O[C@H]1CN[C@H](C#Cc2cc3ncnc(Nc4ccc5c(ccn5Cc5cc(F)ccc5F)c4)c3s2)C1)N1CCOCC1`, the inhibition rises from 6.19% to 9.36%.

Compared with `Cn1c(-c2nonc2N)nc2cnccc21`, `COc1cccc(Nc2nccc(-c3cnn4ncccc34)n2)c1` is lower in inhibition: 5.69% for the first, 2.05% for the second.

First: Fc1cccc(COc2ccc(Nc3ncncc3C#Cc3ccccc3)cc2Cl)c1
Second: CS(=O)(=O)CCNCc1ccc(-c2ccc3ncnc(Nc4ccc(OCc5cccc(C(F)(F)F)c5)cc4)c3c2)o1
The inhibition of the first is lower: 4.22% for the first, 8.38% for the second.

Compared with `CN(c1ccc(NC(=O)NCCN2CCOCC2)cc1)c1ccnc(Nc2ccc(CS(C)(=O)=O)cc2)n1`, `NC(=O)c1ccc2c(-c3ccnc(NCCCO)n3)c(-c3ccc(F)cc3)nn2c1` is higher in inhibition: 4.31% for the first, 7.12% for the second.

First: COc1cc(Nc2ncc(-c3ccccc3)o2)cc(OC)c1
Second: CS(=O)(=O)Nc1ccc(-c2cc(-c3ccccc3)cc(C(N)=O)c2N)cc1
The inhibition of the first is higher: 6.86% for the first, 4.98% for the second.

Compared with `COC(=O)Nc1nc2ccc(Oc3ccc(NC(=O)Nc4cc(C(F)(F)F)ccc4F)cc3)cc2s1`, `OCCCNc1nccc(-c2c(-c3ccc(F)cc3)nn3cc(C(F)(F)F)ccc23)n1` is higher in inhibition: -2.89% for the first, 6.37% for the second.

Compared with `c1ccc(-c2n[nH]cc2-c2ccnc(-c3ccc(OCCn4ccnc4)cc3)c2)nc1`, `FC(F)(F)CNc1nccc(-c2cnn3ncccc23)n1` is lower in inhibition: 1.76% for the first, 0.97% for the second.

Molecular target: Serine/threonine-protein kinase PAK 1 (Homo sapiens) (UniProt Q13153)
Conditions: at 1 µM

First: NS(=O)(=O)c1ccc(N/N=C2\C(=O)Nc3ccc(C(=O)NCc4ccncc4)cc32)cc1
Second: CS(=O)(=O)Nc1ccc(-c2cc(-c3ccccc3)cc(C(N)=O)c2N)cc1
The inhibition of the first is lower: 4.68% for the first, 4.78% for the second.

Going from `CCCNc1cccc(-n2ncc3c(N/N=C/c4ccncc4)ncnc32)c1` to `COc1cccc(-n2ncc3c(N/N=C/c4ccc(C(=O)NCCN(C)C)cc4)ncnc32)c1`, the inhibition rises from -0.69% to 5.32%.

First: c1cnn2ncc(-c3ccnc(NCCCN4CCOCC4)n3)c2c1
Second: FC(F)(F)CNc1nccc(-c2cnn3ncccc23)n1
The inhibition of the first is lower: 4.03% for the first, 6.19% for the second.

Going from `O=C(Nc1n[nH]c2nnc(-c3cccnc3)cc12)C1CC1` to `CC1=C(C(=O)Nc2ccc3[nH]nc(C)c3c2)C(c2ccc(C(F)(F)F)cc2)CC(=O)N1` (stereo unspecified), the inhibition rises from 2.67% to 3.72%.

Going from `COC(=O)Nc1nc2cc(Oc3ccc(NC(=O)Nc4ccccc4)cc3)ccc2[nH]1` to `COC(=O)Nc1nc2ccc(Oc3ccc(NC(=O)Nc4cc(C(F)(F)F)ccc4F)cc3)cc2s1`, the inhibition falls from 3.46% to 1.52%.

Compared with `Fc1ccc(Nc2nccc(-c3c(-c4ccc(C(F)(F)F)cc4)nn4ncccc34)n2)cc1F`, `OCCCNc1nccc(-c2c(-c3ccc(F)cc3)nn3cc(C(F)(F)F)ccc23)n1` is higher in inhibition: 4.66% for the first, 5.57% for the second.

First: CCS(=O)(=O)c1ccc(OC)c(Nc2ncc(-c3cccc(F)c3)o2)c1
Second: COc1ccc(Nc2ncc(-c3ccccc3)o2)cc1OC
The inhibition of the first is higher: 11.2% for the first, 1.35% for the second.

Compared with `N#Cc1ccc2c(-c3ccnc(NC4CC4)n3)c(-c3ccc(F)cc3)nn2c1`, `NC(=O)c1ccc2c(-c3ccnc(NCCCO)n3)c(-c3ccc(F)cc3)nn2c1` is lower in inhibition: 7.43% for the first, 6.41% for the second.

Compared with `Cc1cc(O)cc(C)c1/C=C/c1cncc(C(N)=O)c1`, `COc1cc(Nc2ncc(-c3ccccc3)o2)cc(OC)c1` is higher in inhibition: 3.22% for the first, 6.69% for the second.

Going from `N#Cc1cccc(Nc2ncc(-c3ccccc3)o2)c1` to `Fc1cccc(COc2ccc(Nc3ncncc3C#Cc3ccccc3)cc2Cl)c1`, the inhibition rises from -0.39% to 6.2%.

Going from `CC1=C(C(=O)Nc2ccc3[nH]ncc3c2)C(c2ccc(F)cc2)N=C(c2ccc(C(F)(F)F)nc2)N1` (stereo unspecified) to `CS(=O)(=O)CCNCc1ccc(-c2ccc3ncnc(Nc4ccc(OCc5cccc(C(F)(F)F)c5)cc4)c3c2)o1`, the inhibition rises from 3.97% to 7.33%.

Going from `COc1cc2c(cc1Nc1nc(Nc3cccc(F)c3C(N)=O)c3cc[nH]c3n1)N(C(=O)CN1CCN(C(C)C)CC1)CC2` to `COc1cc(N2CCN(C(C)C)CC2)ccc1Nc1nc(Nc2cccc(F)c2C(=O)O)c2cc[nH]c2n1`, the inhibition falls from 8.11% to 5.79%.

First: Cn1c(-c2nonc2N)nc2cnccc21
Second: COc1cccc(Nc2nccc(-c3cnn4ncccc34)n2)c1
The inhibition of the first is higher: 9.42% for the first, 2.16% for the second.

First: CN(c1ccc(NC(=O)NCCN2CCOCC2)cc1)c1ccnc(Nc2ccc(CS(C)(=O)=O)cc2)n1
Second: O=C(O[C@H]1CN[C@H](C#Cc2cc3ncnc(Nc4ccc5c(ccn5Cc5cc(F)ccc5F)c4)c3s2)C1)N1CCOCC1
The inhibition of the first is lower: 4.43% for the first, 8.97% for the second.

With `c1ccc(-c2n[nH]cc2-c2ccnc(-c3ccc(OCCn4ccnc4)cc3)c2)nc1` the inhibition was 3.78%.

In the case of `CN1CCC(C(=O)Nc2n[nH]c3nc(-c4ccc(O)cc4)c(Br)cc23)CC1`, the inhibition is reported as 5.42% and 3.31%.
With `Nc1nccc(-c2c(-c3ccc(F)cc3)ncn2C2CCNCC2)n1` the inhibition was -2.75% and -0.14%.

Molecular target: Serine/threonine-protein kinase PAK 2 (Homo sapiens) (UniProt Q13177);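 further: values are mean percent inhibition of PAK2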
Sequence (Q13177 whole entry): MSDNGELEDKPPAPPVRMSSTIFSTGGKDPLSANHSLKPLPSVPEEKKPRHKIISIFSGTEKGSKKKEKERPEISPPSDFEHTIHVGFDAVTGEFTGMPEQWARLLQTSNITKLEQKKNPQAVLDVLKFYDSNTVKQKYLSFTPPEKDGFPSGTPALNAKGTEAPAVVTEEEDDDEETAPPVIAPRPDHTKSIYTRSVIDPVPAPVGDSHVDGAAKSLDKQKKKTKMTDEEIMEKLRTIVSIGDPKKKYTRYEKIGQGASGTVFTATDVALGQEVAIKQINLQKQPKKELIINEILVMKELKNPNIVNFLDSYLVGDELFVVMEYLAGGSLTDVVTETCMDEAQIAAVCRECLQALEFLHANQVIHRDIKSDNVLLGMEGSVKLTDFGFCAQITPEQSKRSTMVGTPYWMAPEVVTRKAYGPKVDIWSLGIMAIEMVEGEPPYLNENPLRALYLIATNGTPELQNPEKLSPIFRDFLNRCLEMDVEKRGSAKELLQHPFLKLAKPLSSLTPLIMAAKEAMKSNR
Conditions: at 0.1 µM

First: NS(=O)(=O)c1ccc(N/N=C2\C(=O)Nc3ccc(C(=O)NCc4ccncc4)cc32)cc1
Second: CS(=O)(=O)Nc1ccc(-c2cc(-c3ccccc3)cc(C(N)=O)c2N)cc1
The inhibition of the first is higher: 2.01% for the first, -0.21% for the second.

Going from `CCCNc1cccc(-n2ncc3c(N/N=C/c4ccncc4)ncnc32)c1` to `COc1cccc(-n2ncc3c(N/N=C/c4ccc(C(=O)NCCN(C)C)cc4)ncnc32)c1`, the inhibition rises from 0.12% to 1.01%.

Compared with `c1cnn2ncc(-c3ccnc(NCCCN4CCOCC4)n3)c2c1`, `FC(F)(F)CNc1nccc(-c2cnn3ncccc23)n1` is lower in inhibition: 1.39% for the first, 0.24% for the second.

Compared with `O=C(Nc1n[nH]c2nnc(-c3cccnc3)cc12)C1CC1`, `CC1=C(C(=O)Nc2ccc3[nH]nc(C)c3c2)C(c2ccc(C(F)(F)F)cc2)CC(=O)N1` (stereo unspecified) is higher in inhibition: -0.8% for the first, 1.78% for the second.

Going from `COC(=O)Nc1nc2cc(Oc3ccc(NC(=O)Nc4ccccc4)cc3)ccc2[nH]1` to `COC(=O)Nc1nc2ccc(Oc3ccc(NC(=O)Nc4cc(C(F)(F)F)ccc4F)cc3)cc2s1`, the inhibition falls from 1.73% to -1.5%.

Going from `Fc1ccc(Nc2nccc(-c3c(-c4ccc(C(F)(F)F)cc4)nn4ncccc34)n2)cc1F` to `OCCCNc1nccc(-c2c(-c3ccc(F)cc3)nn3cc(C(F)(F)F)ccc23)n1`, the inhibition rises from 1.92% to 2.56%.

Going from `CCS(=O)(=O)c1ccc(OC)c(Nc2ncc(-c3cccc(F)c3)o2)c1` to `COc1ccc(Nc2ncc(-c3ccccc3)o2)cc1OC`, the inhibition falls from 1.97% to 0.18%.

First: N#Cc1ccc2c(-c3ccnc(NC4CC4)n3)c(-c3ccc(F)cc3)nn2c1
Second: NC(=O)c1ccc2c(-c3ccnc(NCCCO)n3)c(-c3ccc(F)cc3)nn2c1
The inhibition of the first is lower: 0.74% for the first, 2.25% for the second.

Going from `Cc1cc(O)cc(C)c1/C=C/c1cncc(C(N)=O)c1` to `COc1cc(Nc2ncc(-c3ccccc3)o2)cc(OC)c1`, the inhibition rises from 0.07% to 1.76%.

Going from `N#Cc1cccc(Nc2ncc(-c3ccccc3)o2)c1` to `Fc1cccc(COc2ccc(Nc3ncncc3C#Cc3ccccc3)cc2Cl)c1`, the inhibition rises from 0.33% to 1.86%.

First: CC1=C(C(=O)Nc2ccc3[nH]ncc3c2)C(c2ccc(F)cc2)N=C(c2ccc(C(F)(F)F)nc2)N1 (stereo unspecified)
Second: CS(=O)(=O)CCNCc1ccc(-c2ccc3ncnc(Nc4ccc(OCc5cccc(C(F)(F)F)c5)cc4)c3c2)o1
The inhibition of the first is lower: 0.86% for the first, 1.38% for the second.

First: COc1cc2c(cc1Nc1nc(Nc3cccc(F)c3C(N)=O)c3cc[nH]c3n1)N(C(=O)CN1CCN(C(C)C)CC1)CC2
Second: COc1cc(N2CCN(C(C)C)CC2)ccc1Nc1nc(Nc2cccc(F)c2C(=O)O)c2cc[nH]c2n1
The inhibition of the first is lower: 1.01% for the first, 1.31% for the second.

Compared with `Cn1c(-c2nonc2N)nc2cnccc21`, `COc1cccc(Nc2nccc(-c3cnn4ncccc34)n2)c1` is lower in inhibition: 1.04% for the first, 1% for the second.

Going from `CN(c1ccc(NC(=O)NCCN2CCOCC2)cc1)c1ccnc(Nc2ccc(CS(C)(=O)=O)cc2)n1` to `O=C(O[C@H]1CN[C@H](C#Cc2cc3ncnc(Nc4ccc5c(ccn5Cc5cc(F)ccc5F)c4)c3s2)C1)N1CCOCC1`, the inhibition falls from 2.52% to 2.13%.

With `c1ccc(-c2n[nH]cc2-c2ccnc(-c3ccc(OCCn4ccnc4)cc3)c2)nc1` the inhibition was -0.68%.

With `CN1CCC(C(=O)Nc2n[nH]c3nc(-c4ccc(O)cc4)c(Br)cc23)CC1` the inhibition was 0.62% and -0.51%.
With `Nc1nccc(-c2c(-c3ccc(F)cc3)ncn2C2CCNCC2)n1` the inhibition was -3.09% and 0.25%.
